# Experimental data reported in PubChem BioAssay AID1030 (National Center for Advancing Translational Sciences (NCATS), 2008).
# Hit rate of the full screen: of about 220,000 compounds, about 16,000 (7.3%) were called active. Entries that show only a call come without a potency. Roughly 25% stayed inconclusive and do not appear here. Calls come from the whole dose curve; as a rule, active = well fitted inhibition curve with a large enough effect (not every such curve was filed as active); inconclusive = small, poorly fitted or top-dose-only effect, or another doubt; inactive = no such curve, though single readings can be large or run the other way. Only a selection was taken, and actives are over-represented in it overall.
# Biological target: Aldehyde dehydrogenase 1A1 (Homo sapiens) (UniProt P00352)
# Test: qHTS Assay for Inhibitors of Aldehyde Dehydrogenase 1 (ALDH1A1)
# Conditions: Purified ALDH1A1, NADH fluorescence, propionaldehyde substrate; series mostly up to 75.3 µM
# Potency is the fitted concentration of half-maximal effect.
# Aldehyde dehydrogenase 1A1 (Homo sapiens), sequence (P00352 whole entry, looked up): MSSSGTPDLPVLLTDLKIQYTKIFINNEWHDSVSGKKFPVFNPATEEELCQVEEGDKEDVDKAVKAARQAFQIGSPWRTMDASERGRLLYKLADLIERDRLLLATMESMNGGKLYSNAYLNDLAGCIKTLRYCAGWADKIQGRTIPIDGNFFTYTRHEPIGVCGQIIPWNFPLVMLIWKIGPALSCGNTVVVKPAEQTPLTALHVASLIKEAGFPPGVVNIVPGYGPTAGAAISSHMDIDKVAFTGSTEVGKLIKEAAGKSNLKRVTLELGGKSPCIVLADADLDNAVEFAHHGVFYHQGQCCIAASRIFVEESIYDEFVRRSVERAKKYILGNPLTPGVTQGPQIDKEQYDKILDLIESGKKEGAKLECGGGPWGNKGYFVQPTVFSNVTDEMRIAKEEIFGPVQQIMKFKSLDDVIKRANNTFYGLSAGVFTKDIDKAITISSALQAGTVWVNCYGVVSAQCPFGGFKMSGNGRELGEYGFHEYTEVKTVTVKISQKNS
row,SMILES,Potency
1,CN(Cc1ccccc1)C(=O)CCc1ccccc1,inactive
2,O=C(C1CCCN1S(=O)(=O)c1ccc(Br)cc1)N1CCOCC1 (stereo unspecified),inactive
3,CCOC(=O)C1CCN(C(=O)c2ccccc2N(C)S(=O)(=O)c2ccccc2)CC1,inactive
4,O=C(CC1NCCNC1=O)Nc1ccc(Oc2ccccc2)cc1 (stereo unspecified),20 µM (active)
5,COc1ccccc1C1CCN(C(=S)Nc2ccc(Br)cc2)CC1,inactive
6,COc1ccc([N+](=O)[O-])cc1C1NN=C(c2cccc3ccccc23)S1 (stereo unspecified),10 µM (active)
7,O=C(NC1(C(F)(F)F)NC(=O)N(C2CCCCC2)C1=O)c1ccco1 (stereo unspecified),inactive
8,O=C(/C=C/c1cc2c(cc1Br)OCO2)NCc1ccc(Cl)cc1,inactive
9,O=[N+]([O-])c1ccc2c(c1)C(N1CCOCC1)/C(=C/C1(O)CCCCC1)O2 (stereo unspecified),10 µM (active)
10,COC(=O)C/C=C/[C@@H](C)[C@H](NC(=O)OCC(Cl)(Cl)Cl)c1ccccc1,inactive
11,Cc1cccc2cc(CN(Cc3nnnn3Cc3ccccc3)C3CCCC3)c(=O)[nH]c12,15.8 µM (active)
12,COc1cc(S(=O)(=O)N2CCOCC2)ccc1NC(=O)COc1ccc(N(C)S(=O)(=O)c2ccc(C)cc2)cc1,inactive
13,Cc1cc(C)c(NC(=O)c2oc3ccccc3c2COc2ccccc2)c(C)c1,inactive
14,CCOC(=O)C1=C(C)NC(=O)N(C(C)=O)C1c1ccc(Cl)cc1 (stereo unspecified),inactive
15,CC(=O)Nc1cccc([N+](=O)[O-])c1,inactive
16,COc1ccc(N(CC(=O)Nc2ccc(C)cc2C)S(=O)(=O)c2ccccc2[N+](=O)[O-])c(OC)c1,inactive
17,CSc1nnc2c(n1)OC(c1cn(C)c3ccccc13)N(C(C)=O)c1ccccc1-2 (stereo unspecified),3.98 µM (active)
18,Cc1nc2nc[nH]n2c(=O)c1C/C=C/c1ccccc1,inactive
19,Cc1cc(C)cc(NC(=O)N(C)Cc2ccccc2)c1,inactive

row,SMILES,Potency
1,CCn1c2ccccc2c2cc(NC(=O)CNC)ccc21,25.1 µM (active)
2,CC(C)c1cnc(NC(=O)Cc2ccccc2)s1,inactive
3,CC(C)=CCN1CCC2(CCc3ccccc32)CC1,inactive
4,O=C(Cc1ccccc1)NNC(=O)C1CCN(c2ncccn2)CC1,inactive
5,CCc1cc2c(NC3CCCC3)ncnc2s1,inactive
6,C=CCn1c(CC(=O)Nc2cccc(OC)c2)nnc1SCC(=O)NC1CCCCC1,inactive
7,COc1ccc(NS(=O)(=O)c2cc(NC(=O)CC(=O)c3ccc([N+](=O)[O-])cc3)ccc2C)cc1,inactive
8,Cc1ccc(OCCCC(=O)N2CCOCC2)c(C)c1,inactive
9,OC(CN=c1sc2ccccc2n1CC(O)COc1ccccc1)COc1ccccc1 (stereo unspecified),2.82 µM (active)
10,COC(=O)CN1C(=O)N/C(=C/c2ccc(OC)c(C)c2OC)C1=O,6.31 µM (active)
11,Cc1ccccc1CSc1nnc(-c2ccccc2)c(=O)[nH]1,inactive
12,CCOCC(=O)Nc1cc(OC)c(Cl)cc1OC,inactive
13,CSc1nc2sc3c(c2c(=O)[nH]1)CCc1ccccc1-3,inactive
14,CCOC(=O)C1(C)NC(c2ccco2)C2C(=O)N(c3ccccc3)C(=O)C21 (stereo unspecified),inactive
15,O=C(CSc1nnc(-c2ccc(NS(=O)(=O)c3ccccc3)cc2)o1)NCC1CCCO1 (stereo unspecified),inactive
16,COC(=O)[C@H](Cc1ccccc1)NC(=O)[C@@H]1C[C@H]1[C@@H](NC(=O)OCc1ccccc1)c1ccccc1,inactive
17,CCCCC/C=C\CC1OC1CCCCCCCC(=O)O (stereo unspecified),inactive
18,Cc1ccccc1CN1C[C@@H]2C[C@@H](c3cn(C)nc3-c3ccccc3)N3CCC[C@@]23C1=O,1.58 µM (active)
19,Cc1nc2ccccc2c2oc(C(=O)NCC3CCCO3)cc12 (stereo unspecified),14.1 µM (active)

row,SMILES,Potency
1,Cc1ccc(Nc2cc(=O)n(C3CCCCC3)c(=O)[nH]2)cc1C,1 µM (active)
2,Oc1ccccc1/C=N/n1c(-c2cccs2)n[nH]c1=S,15.8 µM (active)
3,O=C(O)/C=C/c1ccc(S(=O)(=O)N2CCCCCC2)cc1,inactive
4,CCN(C(=O)CN1CCN(Cc2ccccc2)CC1)c1c(N)n(Cc2ccccc2)c(=O)[nH]c1=O,inactive
5,CCCc1[nH]nc2c1C(c1c(C)nn(-c3ccccc3)c1Cl)C(C#N)=C(N)O2 (stereo unspecified),inactive
6,Cc1ccc(Cl)cc1NC(=O)COC(=O)C1CCCCC1,inactive
7,CCCN(C(=O)CSc1nnnn1C)c1c(N)n(Cc2ccccc2)c(=O)[nH]c1=O,inactive
8,O=C(Nn1cnnc1)c1ccc([N+](=O)[O-])cc1,inactive
9,CC(C)(C)C1CCC(C(=O)Nc2cccnc2)CC1 (stereo unspecified),inactive
10,C=CCOCCN(C)C1=NS(=O)(=O)c2ccccc21,inactive
11,CN(C(=O)COc1ncnc2c1cnn2-c1ccccc1)C1CCCCC1,inactive
12,O=C(NC1CC1)c1cccc(Br)c1,inactive
13,COC(=O)/C(NC(C)=O)=C(\C)c1ccc(Cl)cc1,inactive
14,CCOc1ccc(Br)cc1S(=O)(=O)N1CCC(C(=O)O)CC1,inactive
15,Cc1ccccc1N/N=C/c1ccc(N2CCOCC2)cc1,8.91 µM (active)
16,C/C(=N\OC(=O)c1ccccc1)c1c(C)nc2cc(C)ccn12,inactive
17,Cc1cc(Cl)c(S(=O)(=O)NCC2CCCO2)cc1OCC(N)=O (stereo unspecified),inactive
18,COc1cc(CNCCN(C)C)ccc1OCc1c(F)cccc1Cl,inactive
